Screening data deposited in PubChem BioAssay by several laboratories.
Only some compounds are listed: those with a hit (about 3.5% of all), similar ones and a draw of the others.
MBD2 DNA inh: MBD2-methylated oligo binding inhibition; inhibition, % at 4.4 µM; Q9UBB5; 0.31% of 370,000 active; TR-FRET, MBD2 binding to methylated oligonucleotide; in the data active means inhibition above about 13%
PG9 binder: PG9 antibody binding by small molecule. TR-FRET gp120-PG9 antibody binding. inhibition, % at 6.7 µM. 0.43% of 360,000 active. AID 624416; in the data active means inhibition above about 8.5%
rCAG RNA binder: r(CAG) repeat RNA binding; inhibition, % at 3 µM; 1.3% of 370,000 active; TO-PRO-1 dye displacement fluorescence;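 active means inhibition above the plate cutoff, the mean of all test compounds on that plate plus 3 SD, cut at about 35% in these data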;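 further: 0% = DMSO alone and 100% = 100 µM mitoxantrone as full dye displacement; higher means more dye released from RNA so lower well fluorescence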
UHRF1 binding: blocks human UHRF1 binding to methylated DNA. 0.75% of 370,000 active. UHRF1 binding to methylated oligo, TR-FRET. inhibition, % at 4.4 µM; in the data active means inhibition above about 21%;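 further: UHRF1 SRA domain binding a hemimethylated CpG hairpin DNA probe; 0% = median of test compound wells and 100% = reference inhibitor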
LEDGF integ inh: blocks HIV-1 LEDGF/p75-dependent DNA integration. TR-FRET IN-LEDGF/p75 DNA integration, Eu/Cy5. inhibition, % at 3.7 µM. 0.64% of 370,000 active. AID 743269;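 active means inhibition above the screen-wide mean plus 3 SD, cut at about 13% in these data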;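 further: signal is the Cy5 over europium emission ratio at 671 and 618 nm; 0% = plate median of compound wells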
DNMT1 block: DNMT1 (human) enzyme inhibition; P26358; 0.83% of 360,000 active; inhibition (reported as % activation of signal), % at 10 µM; DNMT1 molecular beacon, Hinp1I cleavage, fluorescence; AID 588458; in the data active means inhibition above about 50%
Target sequence (P26358 504-1616 limits assumed): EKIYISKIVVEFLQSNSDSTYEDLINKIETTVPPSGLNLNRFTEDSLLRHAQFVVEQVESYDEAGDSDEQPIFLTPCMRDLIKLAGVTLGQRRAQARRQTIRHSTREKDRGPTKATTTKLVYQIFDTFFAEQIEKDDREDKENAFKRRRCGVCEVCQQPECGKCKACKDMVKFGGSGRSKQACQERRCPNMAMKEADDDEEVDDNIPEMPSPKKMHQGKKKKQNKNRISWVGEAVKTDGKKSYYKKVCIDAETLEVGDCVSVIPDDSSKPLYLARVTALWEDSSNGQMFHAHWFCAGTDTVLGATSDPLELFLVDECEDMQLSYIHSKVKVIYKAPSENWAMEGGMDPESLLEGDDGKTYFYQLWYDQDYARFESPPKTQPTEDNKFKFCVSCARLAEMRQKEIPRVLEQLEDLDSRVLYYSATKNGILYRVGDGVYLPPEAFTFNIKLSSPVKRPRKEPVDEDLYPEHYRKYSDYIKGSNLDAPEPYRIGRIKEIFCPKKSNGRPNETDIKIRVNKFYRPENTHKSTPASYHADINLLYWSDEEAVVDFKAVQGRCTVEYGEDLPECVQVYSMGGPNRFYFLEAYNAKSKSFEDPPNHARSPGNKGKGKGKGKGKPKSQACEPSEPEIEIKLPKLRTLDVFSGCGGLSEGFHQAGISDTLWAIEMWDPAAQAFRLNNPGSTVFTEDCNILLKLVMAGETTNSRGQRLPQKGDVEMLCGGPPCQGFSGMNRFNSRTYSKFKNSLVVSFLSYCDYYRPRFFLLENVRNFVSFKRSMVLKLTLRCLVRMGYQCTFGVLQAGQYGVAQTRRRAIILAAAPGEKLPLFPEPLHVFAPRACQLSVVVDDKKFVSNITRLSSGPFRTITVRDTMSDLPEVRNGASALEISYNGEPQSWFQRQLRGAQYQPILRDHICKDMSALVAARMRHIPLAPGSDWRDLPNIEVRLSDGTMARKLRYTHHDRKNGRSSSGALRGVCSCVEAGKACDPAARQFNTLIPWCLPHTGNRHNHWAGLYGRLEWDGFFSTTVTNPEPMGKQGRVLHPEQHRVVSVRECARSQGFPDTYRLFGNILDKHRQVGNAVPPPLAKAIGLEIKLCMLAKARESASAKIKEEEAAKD
PG9 binder conf: confirmation of small molecules binding HIV-1 gp120 antibody PG9; AID 651571; inhibition, % at 6.7 µM; 90% of 1,500 active; shares compounds with PG9 binder; TR-FRET PG9 antibody binding, biochemical; in the data active means inhibition above about 9%
PGV04 Ab binding: PGV04 control antibody binding, counter-screen. shares compounds with PG9 binder. TR-FRET PGV04 antibody-gp120 binding, biochemical. inhibition, % at 6.7 µM. 95% of 1,500 active. AID 651604; in the data active means inhibition above about 9.5%
* hit, by the source's call; · = no result given.

SMILES	MBD2 DNA inh	PG9 binder	rCAG RNA binder	UHRF1 binding	LEDGF integ inh	DNMT1 block	PG9 binder conf	PGV04 Ab binding
CCN1C(=O)[C@H]2[C@@H](c3ccc(C(F)(F)F)cc3)N[C@]3(CCCN(Cc4ccc(Cl)cc4)C3=O)[C@H]2C1=O	0.3	-1.6	-1.2	2.2	-5.6	-2.1	·	·
COC(=O)CSc1nnc(CNC(=O)c2ccc(S(=O)(=O)N(C)C)cc2)n1C	-3.0	-2.7	-0.1	-3.0	-2.6	-0.3	·	·
CCN(CC(=O)NCc1cccs1)S(=O)(=O)c1ccc([N+](=O)[O-])cc1	-4.8	-0.2	-0.8	0.3	7.0	6.3	·	·
Nc1cc(Cl)ccc1C(=O)OCC(=O)NC1CCCCC1	4.5	30.5*	0.0	5.0	-2.4	-0.2	29.4*	41.4*
COc1ccc(CCCNC(=O)C2Cc3c(-c4ccc5c(c4)OCO5)ccnc3O2)cc1 (stereo unspecified)	2.4	-0.8	1.9	-0.9	-1.4	-2.3	·	·
Cc1cccc(S(=O)(=O)Nc2cccc3c2C(=O)c2ccccc2-3)c1	-5.8	11.1*	21.5	-0.1	5.0	-2.1	15.3*	17.1*
COc1ccc(-c2c(C)sc(NC(=O)c3ccnn3C)c2C#N)cc1	-7.7	51.7*	6.5	-3.7	3.9	-1.4	59.6*	60.8*
Cc1ccc(NC(=O)CSc2nc3ncc(Br)cc3[nH]2)cc1C	1.2	45.3*	3.5	0.3	-3.2	-4.6	65.9*	79.4*
CCC(=O)Nc1nc2c(OC)ccc(OC)c2s1	2.8	-0.6	1.2	-0.7	-2.1	-0.9	·	·
CC(C)C[C@@H]1COc2cc(Br)ccc2S(=O)(=O)N1Cc1cn(CCC2OCCCO2)nn1	-1.2	·	4.3	5.7	1.2	·	·	·
Cc1sc2ncnc(Sc3ccccc3C(=O)O)c2c1C	2.2	31.1*	6.7	-0.8	1.7	-1.7	37.2*	46.4*
Cc1ccc(NC(=O)C2CC3CCC2C3)c(C)c1 (stereo unspecified)	5.1	·	·	0.2	-2.8	·	·	·
O=C(Nc1ccc(NC(=O)c2cccs2)c(Cl)c1)c1cccs1	-1.8	0.4	7.1	0.6	0.0	0.3	·	·
CC(C)CCn1nnnc1C(c1ccccc1)N1CCC(C(N)=O)CC1 (stereo unspecified)	1.6	-1.3	-6.2	-2.8	1.9	2.7	·	·
Cn1c(=O)c2c(nc(SCc3cccnc3)n2Cc2ccccc2)n(C)c1=O	8.9	-1.3	-8.5	5.8	-7.1	2.9	·	·
OC(COCC1COc2ccccc2O1)CN1CCCCC1 (stereo unspecified)	5.8	-1.9	-6.3	8.2	-0.9	-2.0	·	·
CCc1cc2ccccc2nc1SCC(=O)Nc1cc(C)on1	-2.7	21.9*	-0.1	-2.1	-1.4	3.1	22.1*	30.4*
CC(C)c1ccc(N(CC(=O)NCc2ccc(F)cc2)C(=O)c2snc(C(N)=O)c2N)cc1	3.4	11.5*	4.0	8.1	-1.1	2.4	17.8*	22.8*
COc1ccc(S(=O)(=O)N2CCCCC2c2cc(C(=O)Nc3ccc4c(c3)OCO4)no2)cc1 (stereo unspecified)	-0.4	1.8	4.8	1.9	0.8	-1.9	·	·
COc1cccc(C2/C(=C(\O)c3ccc4c(c3)OCCO4)C(=O)C(=O)N2Cc2cccnc2)c1 (stereo unspecified)	-4.3	23.1*	1.9	-3.9	-0.4	-1.2	30.0*	35.1*
Cc1cc(OCC(=O)NC2CC(C)(C)NC(C)(C)C2)c2c(C)c(C)c(=O)oc2c1	4.5	-1.0	6.2	-0.5	4.0	10.7	·	·
CC1CCN(C(=O)c2ncn3c2c(=O)[nH]c2ccc(Br)cc23)CC1	-5.6	9.1*	0.7	-1.5	-0.8	4.2	13.7*	17.8*
COc1cccc(C(=O)Nc2nnc(-c3ccc(OC)cc3OC)s2)c1	-3.6	31.2*	1.1	-0.7	1.5	20.2	31.1*	40.5*
CCc1c(C(=O)O)[nH]c2ccc(Br)cc12	-0.3	13.5*	4.6	-2.2	5.6	1.4	26.0*	27.1*
O=C1C=C(NCc2ccco2)CCC1	-1.6	-0.1	0.5	-1.6	-0.6	-1.5	·	·
